High-throughput results from PubChem.
In the library only some 3.8% were active in any assay of this set; here they are far more common.
FAS-TE inh: FAS thioesterase (human) inhibition | hit rate 0.67% among 360,000 | inhibition, % at 15 µM | recombinant FAS-TE, OMFH fluorogenic substrate, fluorescence endpoint | P49327;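 active = compounds whose normalised, plate-corrected inhibition of enzyme fluorescence in the single-dose primary screen is 50% or more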;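 also: 0% = DMSO with enzyme and 100% = substrate without enzyme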
SUMO Mot1 rescue: inhibitors of SUMOylation pathway: yeast Mot1-301 growth rescue | S. cerevisiae Mot1-301 growth rescue, ATP luminescence, 38.5C; percent above DMSO median, 100 means doubled | growth rescue, % at 18.8 µM | AID 2716 | hit rate 1% among 320,000;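 active = every valid replicate shows activation above 250% relative to neutral control wells; inactive = the rest, any valid replicate at or below 250%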;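 also: OY570 slx delta 5 strain wells were the positive control but not used for scaling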
MPTP inh: inhibitors of mitochondrial permeability transition pore. isolated mouse mitochondria, Ca2+ swelling absorbance, 30 min. inhibition, % at 10 µM. hit rate 1.4% among 360,000. AID 602449;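 active = inhibition of 50% or more, scaled per plate between neutral and stimulator controls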;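 also: 0% = DMSO wells given calcium and 100% = 1 mM EGTA wells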
Yeast superoxide: caloric restriction mimetics inhibiting age-related superoxide in yeast. S. cerevisiae aged cells, superoxide DHE fluorescence; hits give low values. superoxide response (% of plate mean), % at 10 µM. hit rate 0.18% among 330,000. AID 2690;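 active = superoxide response under a set limit, about three screen SD below normal, cut at about 65% in these data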;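 also: yeast aged for seven days with compound at 30 °C before DHE staining; 100% = average MFI of all compound-treated wells on the plate with controls excluded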
Cardio protect: modulators protecting cardiomyocytes from myocardial damage | H9c2 cardiomyocytes, H2O2 injury protection, ATPLite, 2 h | protection from H2O2 cell death, % at 20 µM | hit rate 0.63% among 360,000 | AID 588492;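 active = compounds giving at least 50% protection of heart cells from peroxide-induced death in the single-dose screen, raw or plate-pattern-corrected value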;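 also: 0% = DMSO wells with peroxide and 100% = DMSO wells without peroxide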
aDG glyco up: alpha-DG glycosylation activation; Pro5-aDG cells, alpha-DG glycosylation AlphaScreen (IIH6); 0% Pro5, 100% B10-LARGE cell signal; activation, % at 10 µM; hit rate 0.22% among 360,000; AID 624168;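 active = activation of at least 8% versus controls, or a plate z-score of at least 8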;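 also: Pro5 are CHO cells carrying HIG-tagged alpha-DG that lacks glycosylation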
Starred values were filed as active, the others as inactive; / = no result given; + = active, no number.

SMILES | FAS-TE inh | SUMO Mot1 rescue | MPTP inh | Yeast superoxide | Cardio protect | aDG glyco up
O=C(Nc1ccccc1N1CCN(C(=O)c2ccccc2)CC1)c1cc2ccccc2o1 | 30 | 264* | -4 | 98 | 21 | 0
O=C(CN1C(=O)CCC1=O)Nc1nc(-c2ccccn2)cs1 | -6 | 109 | -3 | 93 | 52* | 2
C=CCn1c(C)cc(-c2csc(NC(=O)CCc3nc4ccccc4c(=O)[nH]3)n2)c1C | -5 | 15 | 0 | 103 | 16 | 0
N#CCCn1cc(C(=O)CN2C(=O)C(=O)N(C3CCCC3)C2=O)c2ccccc21 | -5 | / | 0 | / | 4 | 0
CCC(=O)Oc1ccc(C(=O)Nc2cccc(C(=O)NCC(C)C)c2)cc1 | -3 | + | 0 | 108 | 0 | 0
O=C(CSCC(=O)NN=Cc1ccccc1O)NN=Cc1ccccc1O | 1 | / | -2 | / | 43 | 0
Nc1nonc1-n1nnc(C(=O)N/N=C/c2ccccn2)c1-c1ccccc1 | -6 | / | -3 | / | 49 | 0
Cc1ccc2nc(/C(C#N)=C/c3ccc(O)c(O)c3)[nH]c2c1 | 14 | -9 | 5 | 95 | 71* | 0
O=C(O)CSc1cc(NS(=O)(=O)c2ccc(Br)cc2)c2ccccc2c1O | 12 | -9 | 5 | 127 | -18 | 3.4*
COc1ccc2[nH]c(=O)c(CN(CCO)S(=O)(=O)c3c(C)ccc4nsnc34)cc2c1 | -9 | -13 | 1 | 97 | 19 | 2
CCC(C)NS(=O)(=O)c1ccc(NC(=O)C(Sc2ccccc2)c2ccccc2)cc1 (configuration not stated) | 30 | 4 | 31 | 104 | -12 | 1
Cc1sc2nc[nH]c(=S)c2c1-c1ccccc1 | 7 | -10 | 0 | 90 | 66* | 0
Cc1ccc2c(c1)CCCN2C(=O)CCc1nc2ccccc2c(=O)[nH]1 | 0 | -11 | 1 | 97 | 76* | 0
O=C1C=C(Nc2ccccc2O)c2ccccc2C1=O | 23 | -4 | 11 | 124 | -16 | 12*
O=C(C1CCN(S(=O)(=O)c2ccc(-n3cnnn3)cc2)CC1)N1CCCCC1 | 7 | 10 | -4 | 96 | -7 | 0
Cc1ccccc1-c1cnc(C(O)c2c(C)ccc3ccccc23)[nH]1 (configuration not stated) | 0 | / | 2 | / | -5 | 0
OC(c1ccc(Cl)c(Cl)c1)c1ncc(-c2ccccc2F)[nH]1 (configuration not stated) | 23 | / | 20 | / | -12 | 0
O=C(N/N=C/c1ccc(O)cc1O)c1ccc(CN2C(=O)c3cccc4cccc2c34)cc1 | 12 | 3 | 0 | 92 | 52* | 1
CCOc1ccc(CCNC(=O)c2cccc(-n3cnnn3)c2)cc1OCC | -3 | -12 | 0 | 83 | -3 | 0
COc1ccc(C(=O)Nc2cc(C)nn2-c2nc3ccccc3[nH]2)c(OC)c1 | 16 | / | -1 | 126 | 63* | -1
CCCCCCCC/C=C\CCCCCCCC(=O)O | 62* | 150 | 2 | 99 | 6 | 0
O=C(N/N=C/c1ccc(O)c(O)c1)c1cc(-c2ccccc2)nc2ccccc12 | 0 | -1 | 10 | 94 | 61* | 0
O=C(Nc1cccnc1)c1ccc([N+](=O)[O-])s1 | -6 | 0 | 0 | 104 | -15 | 9.7*
O=C(OC1CC2CC1[C@H]1CCCCN1C2=O)N1CCN(S(=O)(=O)c2ccccc2)CC1 (some centres not stated) | -5 | / | 1 | / | / | 0
CCCNC(=O)c1ccc2c(=O)c(O)c(-c3ccc(C)cc3)[nH]c2c1 | -3 | -5 | 2 | 89 | 54* | 2
SMILES | FAS-TE inh | SUMO Mot1 rescue | MPTP inh | Yeast superoxide | Cardio protect | aDG glyco up
Cn1c(=O)c2c(nc(/C=C/c3cccc(Cl)c3)n2C)n(C)c1=O | / | 9 | / | 105 | / | /
CCOC(=O)N1CCN(C(=O)CSc2ccc(C(=O)OC)cc2[N+](=O)[O-])CC1 | 0 | 1 | 0 | 102 | 8 | 0
COC(=O)c1ccc(CSc2ccc3nnc(-c4cccc(F)c4)n3n2)o1 | 9 | -17 | -2 | 109 | 105* | 0
Cc1ccc(C=NNc2nc3c([nH]2)c(=O)n(C)c(=O)n3C)cc1 | -9 | / | 1 | / | 70* | -1
Cc1ccc(OCC(=O)NCc2n[nH]c(=O)c3ccccc23)cc1 | -4 | -2 | -2 | 112 | 71* | 0
O=C(O)c1c(C(=O)O)c(-c2ccc(Cl)c(Cl)c2)n2c1CSC2 | 1 | 47 | 0 | 101 | 0 | 0
CC(Sc1ccc(S(=O)(=O)N2CCN(C)CC2)cn1)C(=O)Nc1cccc(Cl)c1Cl (configuration not stated) | 35 | / | -1 | / | 0 | 0
COc1cc(C(=O)NC(CCSC)C(=O)Nc2ccc(N3CCOCC3)cc2)cc(OC)c1OC (configuration not stated) | -7 | / | 0 | / | 0 | 0
